Measured values as given in PubChem BioAssay AID743269 (The Scripps Research Institute Molecular Screening Center, 2014).
About 2,400 (0.65%) of roughly 370,000 compounds were called active. The sample holds actives, similar compounds and a random draw of the others, so the mix is not that of the screen. Unmarked numbers belong to inactive results.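 The calls were made as follows: active = inhibition above the screen-wide mean plus 3 SD (cut at about 13% in these data); inactive = the rest.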

What follows are molecules tested on HIV-1 integrase (with human LEDGF/p75) (assay: blockers of LEDGF/p75-dependent integrase strand transfer – biochemical, TR-FRET, high throughput, primary screen (AID 743269;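 also: signal is the Cy5 over europium emission ratio at 671 and 618 nm; 0% = plate median of compound wells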)). Conditions: TR-FRET IN-LEDGF/p75 DNA integration, Eu/Cy5; at 3.7 µM; stronger effect = higher value.

Row | SMILES | inhibition
1 | CCOC(=O)c1c(C)oc(C)c(C(=O)OCC)c1=O | 3.08%
2 | O=S1(=O)c2ccc(Br)cc2OC[C@@H](Cc2ccccc2)N1Cc1cn(Cc2ccco2)nn1 | 5.73%
3 | CCC(C)[C@@H](C(=O)OC)N(CCc1cn(Cc2ccccc2)nn1)S(=O)(=O)c1ccccc1Br (stereo not given in full) | 1.03%
4 | COc1ccccc1C(=O)NC1CCCCN(C(C)C)C1=O (stereo not given) | -1.35%
5 | O=C(NCCc1c[nH]c2ccccc12)OCc1cn(-c2c(F)cccc2F)nn1 | 4.42%
6 | O=C(NC1CCC1)c1ccc(C#Cc2cccc(F)c2)c[n+]1[O-] | -0.89%
7 | COC(=O)c1ccccc1-n1cc(COC(=O)NCCc2ccccc2)nn1 | -3.43%
8 | COC(=O)[C@@]12CCCCC3=C1N(CCC3)C(=O)[C@H]2CC(=O)NCc1cccc2ccccc12 | 0.3%
9 | COc1ccc(C(=O)/C=C/c2ccc(-c3ccccc3)cc2)cc1CSCC(=O)O | 13.5% (active)
10 | Cc1ccc(C(=O)N(Cc2ccccn2)CC2CCCO2)cc1 (stereo not given) | -1.5%
11 | COc1ccc(CN2CCN(Cc3cn(C)nc3-c3ccccc3)CC2CCO)c(C)c1C (stereo not given) | 3.11%
12 | CC[C@@H](CCC(=O)N(c1ccccc1)c1ccccc1)C1CC1 | -0.47%
13 | CCOCCOC(=O)C1=C(C)N(C)C(=O)NC1c1ccccc1F (stereo not given) | -1.24%
14 | Cc1ccc(NC(=O)c2cc(C)nn2-c2ccccc2)c(C)c1 | -1.51%
15 | O=[N+]([O-])c1ccc(NS(=O)(=O)c2ccccc2)c(Cl)c1 | 7.69%
16 | CCCCNC(=O)OC1CC2CC1[C@H]1CCCCN1C2=O (stereo not given in full) | 25.4% (active)
17 | CCN(CC)CCOc1ccc2c(c1)C(=NNC(=O)c1ccccn1)c1cc(OCCN(CC)CC)ccc1-2 | 19.1% (active)
18 | O=C(OC12CCCN(C1)/C(=C/c1cccnc1)C2)C1CCCC1 (stereo not given) | -0.68%
19 | COC(=O)c1ccc(COc2ccc(/C=C/C(=O)c3ccc(OC)c(CSCC(=O)O)c3)cc2OC)cc1 | 1.77%
20 | Cc1ccc(C(=O)NC(=S)Nc2ccc3[nH]c(=O)[nH]c3c2)cc1C | 16.7% (active)
21 | NC1=CC(=O)C(=O)c2cccnc21 | 40% (active)
22 | COCCCNC(=O)C[C@H]1C[C@@]2(C(=O)OC)C(=C[C@H](C(C)(C)C)O[C@@H]2C)N(Cc2ccc(Cl)cc2Cl)C1=O | 2.76%
23 | COC(=O)[C@]12C[C@H](CC(=O)N3CCOCC3)C(=O)N(Cc3ccc(Cl)cc3Cl)C1=C[C@H](COCc1ccccc1)O[C@@H]2C | 0.62%
24 | CC(C)(C)NC(=O)C(c1cccnc1)N(C(=O)c1cnco1)c1ccc(C(C)(C)C)cc1 (stereo not given) | 0.93%
25 | CC(=O)c1ccc(OCC(=O)N(C)C2CCS(=O)(=O)C2)cc1 (stereo not given) | 1.55%
